{"source": "PubChem BioAssay AID1347421", "about": "(Sanford-Burnham Center for Chemical Genomics, 2020)", "note": "The full ranking holds about 1,500 compounds; the median of “activity” is about 2, and the lowest 2% start at about -18. The full list was thinned out, with the lowest values kept by preference. Activity calls are given as the source filed them.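 The calls were made as follows: active = inhibition of at least 40% at 10 µM; inconclusive = no clear call, values can overlap the other calls; inactive = the rest.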", "data": [{"target": "Sulfhydryl oxidase 1 (Homo sapiens) (UniProt O00391)", "sequence (O00391 whole entry, looked up)": "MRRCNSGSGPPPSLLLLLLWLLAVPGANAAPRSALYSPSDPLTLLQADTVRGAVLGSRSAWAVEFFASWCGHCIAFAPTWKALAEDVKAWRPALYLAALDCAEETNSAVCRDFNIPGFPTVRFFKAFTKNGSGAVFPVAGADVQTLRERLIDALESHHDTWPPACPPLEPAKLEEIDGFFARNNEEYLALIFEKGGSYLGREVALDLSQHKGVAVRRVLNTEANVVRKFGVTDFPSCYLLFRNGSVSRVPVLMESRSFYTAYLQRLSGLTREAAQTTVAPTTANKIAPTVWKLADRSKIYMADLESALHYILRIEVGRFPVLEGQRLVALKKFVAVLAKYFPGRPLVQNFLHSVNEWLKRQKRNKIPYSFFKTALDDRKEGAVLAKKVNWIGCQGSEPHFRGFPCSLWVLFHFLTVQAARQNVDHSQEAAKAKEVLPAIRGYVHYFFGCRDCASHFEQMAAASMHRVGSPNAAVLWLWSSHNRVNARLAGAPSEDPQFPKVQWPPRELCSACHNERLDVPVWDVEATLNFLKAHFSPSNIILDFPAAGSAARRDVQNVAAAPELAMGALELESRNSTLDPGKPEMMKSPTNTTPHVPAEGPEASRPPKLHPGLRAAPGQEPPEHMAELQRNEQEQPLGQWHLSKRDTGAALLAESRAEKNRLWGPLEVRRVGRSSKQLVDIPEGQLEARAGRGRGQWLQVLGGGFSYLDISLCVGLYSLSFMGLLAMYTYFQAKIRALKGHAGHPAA", "test": "QSOX1 enzyme inhibitors, confirmation, biochemical, ROS-Glo luminescence, single concentration (AID 1347421);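 also: 0% = DMSO wells with enzyme and 100% = wells lacking QSOX1 enzyme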", "conditions": "recombinant hQSOX1, RNase A substrate, ROS-Glo H2O2 luminescence; at 10 µM", "values": [{"molecule": "COC(=O)CCCNC(=O)C1CCC(=O)N(Cc2ccccc2OC)C1", "note": "(centres undefined)", "activity": "1.6%"}, {"molecule": "O=C(Cn1nnc(-c2cccs2)n1)NCCC1=CCCCC1", "activity": "-7.9% (inactive)"}, {"molecule": "CCCCNC(=O)N1CCN(Cc2ccccc2Cl)CC1", "activity": "-7% (inactive)"}, {"molecule": "COc1cccc(CN2CCNC(=O)C2CC(=O)NC2CCCCCCC2)c1", "note": "(centres undefined)", "activity": "2.4%"}, {"molecule": "COC(=O)c1ccc(CNC(=O)CC2C(=O)NCCN2Cc2cccs2)cc1", "note": "(centres undefined)", "activity": "2.8%"}, {"molecule": "CCCn1c(=O)c2c(nc3n2CCN3Cc2ccco2)n(C)c1=O", "activity": "-9.9% (inactive)"}, {"molecule": "Cc1ccccc1C(=O)Nc1ccccc1C(=O)N(C)C", "activity": "-20% (inactive)"}, {"molecule": "Cc1cc(N2CCN(C(=O)c3cn(Cc4ccccc4F)nn3)CC2)cc(C)n1", "activity": "2.1%"}, {"molecule": "COc1ccc(C(N)=O)cc1S(=O)(=O)NC(C)C", "activity": "-19.1% (inactive)"}, {"molecule": "O=C(Nc1cccc(-n2cccn2)c1)C1CCCN1Cc1cnc[nH]1", "note": "(centres undefined)", "activity": "-25.6% (inactive)"}, {"molecule": "CC(C)NC(=O)C1CCN(C2CCN(C3CCSCC3)CC2)CC1", "activity": "0.2%"}, {"molecule": "Cc1cc(CNCc2cccc(OCC(O)CN3CCCCCC3)c2)on1", "note": "(centres undefined)", "activity": "-2.7% (inactive)"}, {"molecule": "O=C(NCc1ccccc1)N1CCN(CCO)CC1", "activity": "2.5%"}, {"molecule": "CC1CCN(Cc2nnnn2CCCC(=O)N(C)CCC(O)c2ccccc2)CC1", "note": "(centres undefined)", "activity": "7.2%"}, {"molecule": "COc1ccc(N2CCN(C3CCCN(Cc4nc5ccccc5nc4C)C3)CC2)cc1", "note": "(centres undefined)", "activity": "7.9%"}, {"molecule": "COc1ccc(C(C)N(C)Cc2nc(-c3ccc(OC)cc3OC)oc2C)cc1", "note": "(centres undefined)", "activity": "5.7%"}, {"molecule": "Cc1cc(C)c(S(=O)(=O)Nc2ncn[nH]2)c(C)c1", "activity": "-18.4% (inactive)"}, {"molecule": "Cc1ccccc1CC(=O)NCC(C)C", "activity": "-16% (inactive)"}, {"molecule": "CC(=O)Oc1ccc(/C=C/c2ccc3ccccc3n2)cc1Cl", "activity": "55.2% (active)"}, {"molecule": "Cc1nc(SCC(=O)N2CCN(c3ccccc3)CC2)nc2c1CCCC2", "activity": "-19.5% (inactive)"}, {"molecule": "Cc1nc(CC(=O)N2CCCC(CCC(=O)N3CCN(c4ccccn4)CC3)C2)cs1", "note": "(centres undefined)", "activity": "-2.5% (inactive)"}, {"molecule": "CCn1c(CN2CCCC2)nc2ccccc21", "activity": "-5.8% (inactive)"}, {"molecule": "c1ccc(CNc2ccc(NCc3ccccc3)nn2)cc1", "activity": "-8.7% (inactive)"}, {"molecule": "Cc1cnc(C)c(N2C[C@H]3OC(=O)N(C4CCCC4)[C@H]3C2)n1", "activity": "7.1%"}, {"molecule": "CC(C)Oc1cccc(C(=O)Nc2ncn[nH]2)c1", "activity": "-3.3% (inactive)"}, {"molecule": "CSCc1ccc(C(=O)N2CCC3(CCCN(CC(C)(C)C)C3)C2)o1", "note": "(centres undefined)", "activity": "-0.7% (inactive)"}, {"molecule": "Cc1nonc1CC(=O)N1CCC(CCC(=O)N2CCN(c3ccccc3)CC2)CC1", "activity": "11.2%"}, {"molecule": "CCCn1cc(CN2CCOC(CCc3ccccc3)C2)c(C)n1", "note": "(centres undefined)", "activity": "-1.5% (inactive)"}, {"molecule": "COc1cc(CN2CC[C@@H](N3CCCCCC3)[C@H](O)C2)ccc1F", "activity": "0.7%"}, {"molecule": "Cc1cc(S(=O)(=O)n2ccnc2)c(C)c(C)c1C", "activity": "-0.1% (inactive)"}, {"molecule": "CC(C)OCCNC(=O)c1cc(COc2cccc3cccnc23)on1", "activity": "2.2%"}, {"molecule": "COc1ccc(CNCCCN2CCOCC2)cc1OCC(O)CN1CCCC1", "note": "(centres undefined)", "activity": "4.6%"}, {"molecule": "CCN1CCN(CC(O)COc2cccc(CNCCCSC)c2)CC1", "note": "(centres undefined)", "activity": "9.1%"}, {"molecule": "O=C(Nc1ccccc1N1CCN(C(=O)c2ccc(Cl)cc2)CC1)c1ccco1", "activity": "0.8%"}, {"molecule": "O=C1CCC(C(=O)N2CCC3(C=Cc4ccccc43)CC2)CN1CCc1ccccn1", "note": "(centres undefined)", "activity": "3.8%"}, {"molecule": "O=C(NCC(c1ccc(F)cc1)N1CCCC1)c1cn(CCN2CCOCC2)nn1", "note": "(centres undefined)", "activity": "2.4%"}, {"molecule": "CCC1=[C+]c2c(nc(C)nc2N2CCOCC2)S1", "activity": "-20.3% (inactive)"}, {"molecule": "CC(=O)c1cccc(OCc2cc(C(=O)N(CC3CC3)CC3CCCO3)no2)c1", "note": "(centres undefined)", "activity": "0.5%"}, {"molecule": "CC(=O)n1nc(NCc2ccccc2)nc1NCc1ccccc1", "activity": "-22% (inactive)"}, {"molecule": "CCN1CCN(c2ncc3c(n2)CC(c2ccc(OC)c(OC)c2)CC3=O)CC1", "note": "(centres undefined)", "activity": "-19% (inactive)"}, {"molecule": "O=C(Nc1ccccc1C(=O)NC1CC1)c1ccccc1Cl", "activity": "11.7%"}, {"molecule": "Cc1ccc(S(=O)(=O)c2ncsc2Cl)cc1", "activity": "0.6%"}, {"molecule": "CN(Cc1n[nH]c2c1CCCCC2)CC1(c2cccc(F)c2)CCOC1", "note": "(centres undefined)", "activity": "4%"}, {"molecule": "O=C(Nc1ccc2c(c1)OCCO2)c1ccc(=O)[nH]n1", "activity": "-1.3% (inactive)"}, {"molecule": "OCC1CCN(C2CCCN(Cc3cccc(OC4CCCC4)c3)C2)CC1", "note": "(centres undefined)", "activity": "7%"}, {"molecule": "CC(C)(C)NC(=O)CN1C(=O)CCC1=O", "activity": "-0.4% (inactive)"}, {"molecule": "CC(C)(CO)NC(=O)CC(c1ccccc1)c1ccc(Cl)cc1", "note": "(centres undefined)", "activity": "0.5%"}, {"molecule": "c1ccc(-c2nn3c(-c4ccco4)nnc3s2)nc1", "activity": "-4.2% (inactive)"}, {"molecule": "CC(C)CCCC1CN(C2CCN(Cc3ccccn3)CC2)CCO1", "note": "(centres undefined)", "activity": "5.9%"}, {"molecule": "COc1ccc(C2CC(=O)c3cnc(NC4CC4)nc3C2)cc1", "note": "(centres undefined)", "activity": "3.9%"}, {"molecule": "Cc1ccc(NC(=O)CN2CCc3ccccc3C2)cc1", "activity": "-21.7% (inactive)"}, {"molecule": "O=C(CCc1ccsc1)N1CCOC(Cc2ccccc2Cl)C1", "note": "(centres undefined)", "activity": "20.5%"}, {"molecule": "O=C(NC(=O)N1CCCCCC1)c1ccc(Cl)cc1", "activity": "-10.3% (inactive)"}, {"molecule": "CCC(=O)Oc1ccc(-c2nc(-c3cccc(OC)c3)no2)cc1", "activity": "86.9% (active)"}, {"molecule": "CN(CCOc1ccccc1)Cc1nc(-c2ccccn2)no1", "activity": "3.2%"}, {"molecule": "CC(C)C(=O)N1CCN(c2ccc(NC(=O)c3ccccn3)cc2)CC1", "activity": "7.7%"}, {"molecule": "COCCN1CCC(CN(Cc2ccncc2)Cc2csc(C(C)=O)c2)CC1", "activity": "-7.9% (inactive)"}, {"molecule": "CCn1c(SCC(=O)N2CCCCCC2)nc2ccccc21", "activity": "-11.6% (inactive)"}, {"molecule": "O=C(NCCCn1nnc2ccccc21)C1CCC(=O)N(CCN2CCOCC2)C1", "note": "(centres undefined)", "activity": "-0.4% (inactive)"}, {"molecule": "O=C(Nc1n[nH]c(C2CCCCC2)n1)N1CCOC2(CCCC2)C1", "activity": "1%"}, {"molecule": "CN(CCc1ccccn1)[C@@H]1CCN(Cc2ccc(C#CCO)s2)C[C@H]1O", "activity": "4.2%"}, {"molecule": "CCN(CC1CCCO1)C(=O)C1CCN(C2CCN(Cc3ccccc3C)CC2)CC1", "note": "(centres undefined)", "activity": "9.1%"}, {"molecule": "Cc1ccccc1C(=O)Nc1c(Cl)ccc2nsnc12", "activity": "0.9%"}, {"molecule": "Cn1nc(C(=O)N2CCc3ccccc32)c2ccccc2c1=O", "activity": "-5.3% (inactive)"}, {"molecule": "COc1ccc(S(=O)(=O)N2CCCC2)cc1N(C)S(C)(=O)=O", "activity": "-11% (inactive)"}, {"molecule": "O=C(CN1C(=O)CCNC1=O)N1CCC(OCc2ccccc2)CC1", "activity": "2.9%"}, {"molecule": "Cc1occc1-c1nnc2sc(CCc3ccccc3)nn12", "activity": "-18.1% (inactive)"}, {"molecule": "COCCn1c(CN(C)Cc2cccnc2)cnc1S(=O)(=O)CC(C)(C)C", "activity": "7.7%"}, {"molecule": "C=C(C)CN(CC)C(=O)c1cc(COc2ccc(-n3cncn3)cc2)on1", "activity": "9.4%"}]}]}
